Measurements taken from PubChem BioAssay AID1210 (NMMLSC, 2008).
Calls of active or inactive are those of the source.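 The calls were made as follows: active = blocks over 70% of labeled estradiol binding at 10 µM, or over a set limit at 100 nM; inactive = the rest.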

Target: Estrogen receptor beta (Homo sapiens) (UniProt Q92731)
Test: ERbeta ligand binders by competition, primary screen, cell-based, Cos7 ERbeta-GFP, flow cytometry (AID 1210);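 also: 0% = DMSO vehicle wells and 100% = complete loss of labeled estradiol signal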
Details: fluorescent estrogen binding, stronger effect = higher value
[1] = ligand binding inhibition, at 0.1 µM

Sequence of Estrogen receptor beta (Homo sapiens) (Q92731 whole entry, looked up): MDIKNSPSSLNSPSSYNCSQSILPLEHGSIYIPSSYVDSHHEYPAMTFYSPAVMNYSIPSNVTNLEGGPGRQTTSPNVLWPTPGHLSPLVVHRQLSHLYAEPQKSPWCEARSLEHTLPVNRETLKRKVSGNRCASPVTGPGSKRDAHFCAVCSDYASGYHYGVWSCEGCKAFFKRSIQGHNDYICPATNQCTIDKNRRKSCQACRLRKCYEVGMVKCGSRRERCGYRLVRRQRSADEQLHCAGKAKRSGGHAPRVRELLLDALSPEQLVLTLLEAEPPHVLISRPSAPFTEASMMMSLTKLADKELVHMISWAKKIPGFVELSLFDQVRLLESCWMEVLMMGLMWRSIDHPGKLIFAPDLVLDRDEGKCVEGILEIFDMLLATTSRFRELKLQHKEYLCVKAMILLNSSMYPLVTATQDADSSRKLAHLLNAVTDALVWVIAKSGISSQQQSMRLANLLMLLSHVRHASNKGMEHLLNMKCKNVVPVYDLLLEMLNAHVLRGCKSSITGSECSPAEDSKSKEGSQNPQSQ

Row | Compound | inhibition (at 10 µM) | inhibition [1] [%]
1 | COc1ccc(C2Nc3ccccc3C(=O)N2c2ccc(Cl)cc2)cc1Cn1cc([N+](=O)[O-])cn1 (centres undefined) | 63% (inactive) | 36
2 | O=C(CSc1nnc(-c2ccc(O)cc2)n1Cc1ccccc1)NNC(=O)c1ccc(Br)cc1 | 31% (inactive) | 30
3 | Cc1ccc(OCCN2CCN(CC(O)Cn3c4ccccc4c4ccccc43)CC2)cc1 (centres undefined) | 62% (inactive) | 31
4 | C/C(=N\Nc1ccc([N+](=O)[O-])cc1)c1cccc(N)c1 | 14% (inactive) | 24
5 | CCC(Sc1ncnc2sc(C)c(C)c12)C(=O)OC (centres undefined) | 27% (inactive) | 41
6 | COc1ccc(OC)c(N2C(=O)[C@@H]3C(c4ccccc4Cl)=NO[C@@H]3C2=O)c1 | 52% (inactive) | 30
7 | CCOC(=O)C1=c2/c(=C/c3ccccc3OC)c(N)c(C#N)n2C(=O)C(c2ccccc2OC)S1 (centres undefined) | 34% (inactive) | 46
8 | O=C(Cc1cccs1)Nc1ccccn1 | 39% (inactive) | 10
9 | O=c1cc(-c2ccc(O)c(O)c2)oc2c(C3O[C@H](CO)[C@@H](O)[C@H](O)[C@H]3O)c(O)cc(O)c12 (some centres undefined) | 40% (inactive) | 17
10 | O=c1c(C(c2ccc(O)cc2)c2c(O)nc3n(c2=O)CCS3)c(O)nc2n1CCS2 | 3% (inactive) | 7
11 | O=S(=O)(c1cccc(-c2cn3cccnc3n2)c1)N1CCCCCC1 | 14% (inactive) | 17
12 | O=C(Cn1c(=O)n(Cc2ccco2)c(=O)c2c3c(sc21)CCCCC3)Nc1ccccc1 | 37% (inactive) | 39
13 | CCSc1nc2c(cnn2-c2ccc(C)cc2)c(=O)[nH]1 | 31% (inactive) | 29
14 | COc1ccccc1N1CCN(C(=O)c2ccc3nc(-c4ccco4)c(-c4ccco4)nc3c2)CC1 | 60% (inactive) | 11
15 | CC(C)(C)OC(=O)N1CCN(c2ccc(NC(=O)Cn3nnc(-c4ccccc4)n3)cc2)CC1 | 64% (inactive) | 6
16 | O=C(Cc1cn2ccsc2n1)OCc1nc2ccccc2s1 | 58% (inactive) | 24
17 | CC(C)CN(C(=O)COC(=O)c1cc2c(s1)CCC2)C1CCS(=O)(=O)C1 (centres undefined) | 25% (inactive) | 28
18 | C=CCn1c(SCC(=O)NC(=O)NCc2ccco2)nc2sc(CC)cc2c1=O | 33% (inactive) | 10
19 | Cc1nn(-c2ccc(Cl)cc2)c2sc(C(=O)N3CCN(c4ccccn4)CC3)cc12 | 50% (inactive) | 40

Row | Compound | inhibition (at 10 µM) | inhibition [1] [%]
20 | O=c1cc(CSc2nnc(-c3cccs3)n2Cc2ccccc2)nc2sc3ccccc3n12 | 54% (inactive) | 26
21 | O=C(c1cc2ncc(Br)cn2n1)N1CCOCC1 | 68% (inactive) | 41
22 | CCc1ccc(Nc2cc(C(=O)NCCCN3CCOCC3)c3ccccc3n2)cc1 | 38% (inactive) | 12
23 | O=C(Cc1ccccc1)Nc1ccc2oc(-c3cccnc3)nc2c1 | 65% (inactive) | 20
24 | C[C@@H]1O[C@@H](Oc2c(-c3cc(O)c(O)c(O)c3)oc3cc(O)cc(O)c3c2=O)[C@H](O)[C@H](O)[C@H]1O | 31% (inactive) | 30
25 | O=C(Oc1ccc2c(c1)OCO2)c1cc2c(s1)CCC2 | 52% (inactive) | 48
26 | Cc1cc2n(c1)CCn1c(C)ccc1-2 | 17% (inactive) | 31
27 | COc1cc(C(=O)Nc2nnc(-c3sccc3C)s2)cc(OC)c1OC | 52% (inactive) | 34
28 | O=c1[nH]cnc2c1sc1nc3c(c(-c4ccc(Cl)cc4)c12)CCC3 | 51% (inactive) | 19
29 | Cn1ccnc1SCC(=O)Nc1ccc2nc(SCC(=O)NC3CC3)sc2c1 | 46% (inactive) | 38
30 | CCOC(=O)c1c(C)[nH]c(C)c1C(=O)CSc1nnc(-c2cc(OC)c(OC)c(OC)c2)o1 | 69% (inactive) | 7
31 | COc1ccc(OC)c(C2Nc3c(Cl)ccc(C(=O)O)c3C3C=CCC32)c1 (centres undefined) | 0% (inactive) | 52
32 | CCOC(=O)C1CCCN(C(=O)c2cc3ncc(Br)cn3n2)C1 (centres undefined) | 0% (inactive) | 26
33 | O=Cc1ccc2oc3nc4n(c(=O)c3c(=O)c2c1)CCCS4 | 15% (inactive) | 2
34 | O=C(O)C1CSC(c2coc3ccccc3c2=O)N1 (centres undefined) | 26% (inactive) | 46
35 | O=C1c2ccccc2NC(c2ccc(O)cc2)N1/N=C/c1ccc(O)cc1 (centres undefined) | 71% (active) | 1
36 | O=C(O)C1Nc2c(O)cccc2C2C=CCC12 (centres undefined) | 0% (inactive) | 4
37 | Cc1ccc2c(c1)c(=O)c1c3n2CCN(C(=O)CCl)C3CC1 (centres undefined) | 37% (inactive) | 33
